Measured values taken from PubChem BioAssay AID1445 (SRMLSC, 2008).
Hit rate of the full screen: of about 220,000 compounds, about 910 (0.41%) were called active. The sample as a whole holds a higher share of actives than the screen did. Measured potencies and affinities stand elsewhere. A number with no mark means an inactive call.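 Rule for the calls: active = primary inhibition above the hit cutoff, then over 50% inhibition at one or more dose response concentrations (cut at about 23% in these data, passing the limit was not always enough); inconclusive = conflicting primary data, or primary hits not chosen for dose response; inactive = low primary inhibition, or under 50% at every dose.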

Each molecule was assayed against Aminopeptidase N (Plasmodium falciparum (isolate 3D7)) (UniProt O96935) (assay: malaria alanyl aminopeptidase activity blockers – biochemical, fluorogenic H-Leu-NHMec substrate, 1536-well (AID 1445;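 note: plate controls were DMSO full reaction for no effect and no enzyme background for full effect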)). Conditions: recombinant M1AAP, H-Leu-NHMec fluorogenic kinetic assay; at 30 µM, active compounds read high unless noted.
Aminopeptidase N (Plasmodium falciparum (isolate 3D7)), sequence (O96935 whole entry, looked up): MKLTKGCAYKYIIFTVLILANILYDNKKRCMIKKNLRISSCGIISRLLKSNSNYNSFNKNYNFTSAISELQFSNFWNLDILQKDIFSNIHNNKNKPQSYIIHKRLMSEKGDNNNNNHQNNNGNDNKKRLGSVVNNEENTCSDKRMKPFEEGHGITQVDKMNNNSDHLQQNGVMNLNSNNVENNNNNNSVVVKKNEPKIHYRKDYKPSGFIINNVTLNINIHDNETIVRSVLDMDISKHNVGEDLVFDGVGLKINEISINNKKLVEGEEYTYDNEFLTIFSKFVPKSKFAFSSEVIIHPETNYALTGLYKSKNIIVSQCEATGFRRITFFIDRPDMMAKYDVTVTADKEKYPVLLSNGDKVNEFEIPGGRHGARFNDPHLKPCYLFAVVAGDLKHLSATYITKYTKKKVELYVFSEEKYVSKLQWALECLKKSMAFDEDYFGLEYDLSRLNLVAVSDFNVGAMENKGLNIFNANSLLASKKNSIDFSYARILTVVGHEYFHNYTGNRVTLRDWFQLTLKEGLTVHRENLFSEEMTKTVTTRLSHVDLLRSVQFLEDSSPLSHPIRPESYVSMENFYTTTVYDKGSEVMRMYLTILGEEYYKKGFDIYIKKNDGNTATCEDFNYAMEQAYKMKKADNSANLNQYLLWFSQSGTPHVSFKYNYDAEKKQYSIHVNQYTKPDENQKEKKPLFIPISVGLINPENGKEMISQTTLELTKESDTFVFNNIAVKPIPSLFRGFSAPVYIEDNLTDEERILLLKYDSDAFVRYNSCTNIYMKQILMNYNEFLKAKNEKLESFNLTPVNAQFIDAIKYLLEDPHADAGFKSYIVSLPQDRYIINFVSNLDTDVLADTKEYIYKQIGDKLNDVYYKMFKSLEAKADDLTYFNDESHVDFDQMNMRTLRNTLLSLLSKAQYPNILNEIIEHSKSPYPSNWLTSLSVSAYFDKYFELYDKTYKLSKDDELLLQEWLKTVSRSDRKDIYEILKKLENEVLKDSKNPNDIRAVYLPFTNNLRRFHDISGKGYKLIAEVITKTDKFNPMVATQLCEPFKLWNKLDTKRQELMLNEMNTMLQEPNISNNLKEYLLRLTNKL
In the case of `O=C(c1cnc2n(c1=O)CCS2)N(c1ccccc1)C1CCCCC1`, the inhibition is reported as 3.16%.
`CC1=C(C(=O)Nc2ccccn2)C(c2cn(C)nc2C)C2=C(CCCC2=O)N1` (stereo not given) showed an inhibition of 9.42%.
`CC(C)c1ccc(N2C=Nc3ccc(C(C)C)cc3C2)cc1` showed an inhibition of 0.82%.
`COc1ccc(C(=O)C2CCCN(C(=O)c3cc(C(C)C)no3)C2)cc1F` (stereo not given) gave an inhibition of 0.4%.
With `CCCc1cc(=O)oc2c(CN3CCOCC3)c(O)ccc12` the inhibition was 21.8%.
With `COc1cccc(C(=O)NCc2ccccc2OC)c1` the inhibition was 0.04%.
For `CC1CN(C(=O)c2cc(S(=O)(=O)N3CCCC3)c(Cl)cc2Cl)CC(C)O1` (stereo not given), the inhibition was -2.85%.
`COc1ccc(F)cc1S(=O)(=O)Nc1ccc(C)cc1` gave an inhibition of -1.13%.
With `Cc1ccc(-c2noc(CN(C(=O)C(c3ccccc3)c3ccccc3)C(C)C)n2)cc1` the inhibition was 5.44%.
`Cc1cccc(C)c1NC(=O)c1sc(Cl)nc1C` showed an inhibition of -2.07%.
In the case of `CCCCCn1c(NC2CCCCC2)nc2c1c(=O)[nH]c(=O)n2C`, the inhibition is reported as 9.39%.
`O=C(N/N=C/c1cc(Cl)cc(Cl)c1O)c1ccncc1` was tested, and the inhibition was 29.6%.
Molecule `COc1cccc(-n2c(C)cc(/C=C3/C(=N)N4C(=NC3=O)SN=C4S(C)(=O)=O)c2C)c1` has an inhibition of 16.2%.
For `O=C(COc1ccc(Cl)cc1)NNC(=O)C(=O)N1CCCCC1`, the inhibition was 32.2%.
`COc1cccc(/C=C2\SC(N)=NC2=O)c1OS(=O)(=O)c1ccccc1` gave an inhibition of 12.7%.
For `COc1cc(OC)c(NS(=O)(=O)c2cc(C(=O)OC(C)C(=O)NC3CC3)c(Cl)cc2Cl)cc1Cl` (stereo not given), the inhibition was 10%.
`CC(C)CNS(=O)(=O)c1ccc(CCC(=O)Nc2ccc3c(c2)OCCO3)cc1` was tested, and the inhibition was 9.09%.
Work on `O=C(CSc1nnc(Cc2ccccc2)n1C1CCCCC1)N1CCOCC1` yielded an inhibition of 4.89%.
With `COCCNC(=O)COc1ccccc1Cl` the inhibition was 17.4%.
`Cc1ccc(NC(=O)c2ccccc2NS(=O)(=O)c2ccc(F)cc2)cc1S(=O)(=O)N1CCCCC1` showed an inhibition of 14.4%.
`CCN(CC)C(=O)C1CCCN(Cc2ccc(OC)c(C)c2)C1` (stereo not given) gave an inhibition of -5.17%.
`Cc1ccc(CNC(=O)C2CCCN(S(=O)(=O)c3cnc[nH]3)C2)cc1` (stereo not given) was tested, and the inhibition was -2.21%.
`CC1(C)OC(=O)C(=NNc2ccccc2[N+](=O)[O-])C(=O)O1` was tested, and the inhibition was 9.4%.
`CCOc1cc(/C=C2\SC(=O)N(CC(=O)Nc3ccccc3F)C2=O)cc([N+](=O)[O-])c1O` showed an inhibition of 13.2%.
`COc1cccc(/C=C2\SC(=S)N(C(C(=O)O)c3ccccc3)C2=O)c1OC` (stereo not given) was tested, and the inhibition was 18.2%.
`Cc1ccc(NC(=O)Cn2c(/C=C/c3ccccc3)nc3ccccc32)cc1C` showed an inhibition of 7.46%.
With `COc1ccc(C(=O)NC2CCN(C(=S)NCc3ccco3)CC2)cc1` the inhibition was 4.73%.
With `Cc1cc(C)c(S(=O)(=O)N2CCN(C)CC2)c(C)c1` the inhibition was 4.18%.
For `CCOC(=O)C1=C(c2ccccc2)Nc2ncnn2C1c1ccc(OC)c(OC)c1OC` (stereo not given), the inhibition was -1.38%.
In the case of `O=C1CCCN1CCC1CCCCN1Cc1nc(-c2cnccn2)no1` (stereo not given), the inhibition is reported as -4.06%.
`O=C(CCn1nnc2ccccc2c1=O)N[C@@H](Cc1c[nH]c2ccccc12)C(=O)O` gave an inhibition of 9%.
For `COc1cc(C(=S)N2CCOCC2)ccc1OC(=O)c1cc([N+](=O)[O-])cc([N+](=O)[O-])c1`, the inhibition was 4.71%.
`CCOc1cc(/C=C2\N=C(SCC)SC2=O)cc([N+](=O)[O-])c1OC(C)=O` was tested, and the inhibition was 60.6% (active).
With `Cc1ccc(N=Nc2c(C)[nH]n(-c3ccccc3)c2=O)c(C)c1` the inhibition was 3.7%.
Work on `N=c1sccn1CC(=O)Nc1ccc(S(=O)(=O)N2CCOCC2)cc1` yielded an inhibition of -2.17%.
In the case of `Cn1c(C(=O)N2CCCC(C(=O)NCc3ccc4c(c3)OCO4)C2)cc2sccc21` (stereo not given), the inhibition is reported as 5.35%.
Molecule `CCOC(=O)C(NC(=O)c1ccccc1Cl)(Nc1ccc(C)c(C)c1)C(F)(F)F` (stereo not given) has an inhibition of 3.71%.
With `N#CC1=C(N)OC2=C(C(=O)CCC2)[C@]12C(=O)N(CC(N)=O)c1ccccc12` the inhibition was 9.16%.
`CCSc1nc2ccccc2n1CC(=O)N1CCOCC1` was tested, and the inhibition was 8.83%.
`O=C(CNC(=O)c1ccncc1)N/N=C/c1ccc(O)cc1O` gave an inhibition of 3.55%.
For `CCCCNC(=O)Cn1c(=O)oc2cc(S(=O)(=O)N3CC(C)CC(C)C3)ccc21` (stereo not given), the inhibition was 2.08%.
For `COc1cccc(S(=O)(=O)Nc2ccc(C(=O)Nc3ccncc3)cc2)c1`, the inhibition was -3.5%.
In the case of `Cc1ccc(Nc2cc(-n3nc(C)cc3C)ncn2)cc1`, the inhibition is reported as 26.7% (active).
`O=C(CSc1nnc(CCCN2C(=O)c3cccc4cccc(c34)C2=O)n1-c1ccccc1)N1CCCCC1` was tested, and the inhibition was 3.42%.
With `CCCCN(C)C1=Nc2cccc3cccc1c23` the inhibition was 26.3% (active).
`Cn1c(C(=O)NC2CCCCC2)cc2c(=O)n(C)c3ccccc3c21` gave an inhibition of -0.49%.
Work on `Nc1ccc(Nc2nc(-c3cc4ccccc4oc3=O)cs2)cc1` yielded an inhibition of 6.86%.
`O=C(Nc1ccc2oc(-c3ccccc3)nc2c1)c1ccccc1F` gave an inhibition of 4.36%.
`COC(=O)CSC1=C(C#N)C(c2ccccc2)CC(=O)N1` (stereo not given) was tested, and the inhibition was 1.02%.
`Cc1ccc(N(Cc2ccccc2F)S(C)(=O)=O)cc1C` was tested, and the inhibition was -9.52%.
Work on `CC1(C)N=C(N)N=C(N)N1c1ccc(OCCCOc2ccccc2)c(Cl)c1` yielded an inhibition of -0.74%.
In the case of `CS(=O)(=O)NCc1ccc(C(=O)O)cc1`, the inhibition is reported as 9.65%.
`FC(F)(F)c1ccc(Oc2ccccc2Cl)nc1` gave an inhibition of 2.42%.
Work on `O=C(OC1CCOC1=O)c1ccc(Cl)c(S(=O)(=O)N2CCCCC2)c1` (stereo not given) yielded an inhibition of 1.33%.
Molecule `CCC(C)Nc1nc(OC(C(F)(F)F)C(F)(F)F)nc(OC(C(F)(F)F)C(F)(F)F)n1` (stereo not given) has an inhibition of 9.34%.
For `COc1cccc(C2=NOC(C(=O)NCCCn3ccnc3)C2)c1` (stereo not given), the inhibition was 2.65%.
In the case of `CCc1ccc(NC(=O)CSc2nc3n[nH]c(C)c3c(=N)n2-c2cccc(OC)c2)cc1`, the inhibition is reported as 3.02%.
In the case of `Cc1nnc(NC(=O)c2sc3ccccc3c2Cl)s1`, the inhibition is reported as 27.1% (active).
`COc1cccc(NC(=O)C2CCCN2C(=O)Nc2cccc(F)c2)c1` (stereo not given) was tested, and the inhibition was 14.7%.
In the case of `COc1ccc(NC(=O)C2CCCN(S(=O)(=O)c3ccc4c(c3)oc(=O)n4C)C2)cc1OC` (stereo not given), the inhibition is reported as 3.43%.
